Records with an inconclusive call do not appear. Activity calls are given as the source filed them. Unless noted, calls follow the shape of the dose curve; as a rule, active = well fitted curve in the direction sought with a large enough effect in the repeat runs; inconclusive = weak or mixed curves; inactive = no such curve, though single readings can be large; an effect the other way counts as inactive or inconclusive.
Assays:
[1] = qHTS assay to identify small molecule agonists of H2AX - cell viability counter screen (AID 1224847; calls by dose curve; also: nearly all actives have a fitted effect of over 30% in size; also: potency is read from the fitted curve at half-maximal effect)
Method in brief: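 Read-out: CellTiter-Glo luminescence, 30 min RT. Cells: wild-type CHO-K1, 1000/well, 10% FBS, plated overnight at 37C. Treatment: 15 concentrations, 3 hr, 37C, 0.76% DMSO.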

[2] = qHTS assay to identify small molecule antagonists of the estrogen related receptor (ERR) signaling pathway from Tox21 library (AID 1224848); also: nearly all actives have a fitted effect of over 50% in size; also: potency is read from the fitted curve at half-maximal effect
Method in brief: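 Cells: ERR line, 2,000/well; 6 h preincubation 37 C/5% CO2. Cpd in DMSO via pin tool; 18 h, 37 C. ONE-Glo, 30 min RT, luminescence.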

[3] = qHTS assay to identify small molecule agonists of the estrogen related receptor (ERR) signaling pathway from Tox21 library (AID 1224849; calls by dose curve; also: nearly all actives have a fitted effect of over 15% in size); details: ERR reporter cell line, ONE-Glo luciferase, 18 h; at 92.4 µM (top of the series) unless noted
Method in brief: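 ERR cells, 6 h pre-incubation 37 C/5% CO2; cpd in DMSO pinned; 18 h 37 C; ONE-Glo added, 30 min RT; luminescence read. Agonist mode, qHTS.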

[4] = qHTS RealTime-Glo MT Cell Viability Assay in HepG2 cells - 24 hour (AID 1224867); also: nearly all actives have a fitted effect of over 50% in size
Method in brief: (§1)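 HepG2 suspension premixed with RealTime-Glo reagents is plated at 600 cells per well and left 5 h at 37 C/5% CO2. Compounds in DMSO then go in, and bioluminescence reflecting viable cell number is recorded over 40 h.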

[5] = qHTS RealTime-Glo MT Cell Viability Assay in HEK293 cells - 32 hour (AID 1224868); also: nearly all actives have a fitted effect of over 50% in size; also: potency is read from the fitted curve at half-maximal effect
Method in brief: (§2)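 Reads taken at 0, 8, 16, 24, 32 and 40 h from the same wells. HEK293 cells (600/well) carried RealTime-Glo reagents from seeding, with compound added after a 5 h settle at 37 C.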

[6] = A CellTox Green Cytotoxicity Assay to monitor cytotoxicity in HEK293 cells - 0 hour (AID 1224869); also: nearly all actives have a fitted effect of over 50% in size
Method in brief: (§3)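 Nonlytic real-time cytotoxicity: HEK293 + CellTox Green reagent plated, 5 h preincubation, pintool compound addition (23 nL in DMSO), 37 C for 40 h, fluorescence measured at successive time points.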

[7] = qHTS RealTime-Glo MT Cell Viability Assay in HepG2 cells - 40 hour (AID 1224870); also: nearly all actives have a fitted effect of over 50% in size
Method in brief: (§4)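 HepG2 cells mixed with RealTime-Glo MT reagents (NanoLuc plus cell-permeant prosubstrate) were seeded at 600 cells/well, incubated 5 h at 37 C/5% CO2, then pinned with compounds in DMSO; nonlytic luminescence tracked viability during 40 h treatment.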

[8] = A CellTox Green Cytotoxicity Assay to monitor cytotoxicity in HEK293 cells - 40 hour (AID 1224871); also: nearly all actives have a fitted effect of over 45% in size
Method in brief: as §3

[9] = qHTS RealTime-Glo MT Cell Viability Assay in HEK293 cells - 16 hour (AID 1224872)
Method in brief: as §2

[10] = qHTS RealTime-Glo MT Cell Viability Assay in HepG2 cells - 8 hour (AID 1224873); also: nearly all actives have a fitted effect of over 55% in size
Method in brief: as §4

[11] = qHTS RealTime-Glo MT Cell Viability Assay in HEK293 cells - 40 hour (AID 1224874); details: RealTime-Glo luminescence; max response: hits give low values; also: nearly all actives have a fitted effect of over 50% in size; also: potency is read from the fitted curve at half-maximal effect
Method in brief: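 Cells were seeded together with NanoLuc luciferase and a prosubstrate that viable cells reduce to a luciferase substrate. After a 5 h incubation at 37 C/5% CO2, compounds were added and luminescence was measured repeatedly during 40 h of treatment.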

[12] = A CellTox Green Cytotoxicity Assay to monitor cytotoxicity in HepG2 cells - 16 hour (AID 1224876); also: nearly all actives have a fitted effect of over 45% in size
Method in brief: (§5)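 Read-out is fluorescence of a cyanine dye excluded from live cells that stains DNA of dead HepG2 cells, with signal proportional to cytotoxicity. Plates were read at 0, 8, 16, 24, 32 and 40 h after compound addition.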

[13] = qHTS RealTime-Glo MT Cell Viability Assay in HepG2 cells - 32 hour (AID 1224877); also: nearly all actives have a fitted effect of over 55% in size
Method in brief: as §1

[14] = A CellTox Green Cytotoxicity Assay to monitor cytotoxicity in HepG2 cells - 24 hour (AID 1224878); also: nearly all actives have a fitted effect of over 45% in size
Method in brief: as §5

[15] = qHTS assay to identify small molecule agonists of the hypoxia (HIF-1) signaling pathway - cell viability counter screen (AID 1224844; calls by dose curve; also: nearly all actives have a fitted effect of over 50% in size)
Method in brief: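 ME-180 HRE-bla cells, 2,000/well, 0.5% dialyzed FBS; 5 hr settle, 17 hr compound at 37C/5% CO2; CCF4-AM reporter read first, then CellTiter-Glo luminescence after 30 min RT.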

[16] = qHTS assay to identify small molecule agonists of the hypoxia (HIF-1) signaling pathway (AID 1224846; active = well fitted activation curve with a large enough effect in the signal ratio in the repeat runs, not every such curve was filed as active; the % refers to the signal ratio)
Method in brief: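 Cell line: CellSensor HRE-bla ME-180; 2,000 cells/well; 0.5% dialyzed FBS; 5 h preincubation; DMSO compound pin transfer; 17 h, 37C, 5% CO2; CCF4-AM added; bla FRET signal scored for activation.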

[17] = A CellTox Green Cytotoxicity Assay to monitor cytotoxicity in HEK293 cells - 24 hour (AID 1224875); also: nearly all actives have a fitted effect of over 45% in size
Method in brief: as §3

[18] = A CellTox Green Cytotoxicity Assay to monitor cytotoxicity in HepG2 cells - 40 hour (AID 1224879); also: nearly all actives have a fitted effect of over 40% in size
Method in brief: as §5

[19] = qHTS assay to identify small molecule agonists of H2AX (AID 1224845; active = well fitted activation curve with a large enough effect in the signal ratio in the repeat runs, not every such curve was filed as active; the % refers to the signal ratio)
Method in brief: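 Wild-type CHO-K1 cells plated overnight, then exposed 3 hr at 37C to compounds at 15 concentrations (0.76% DMSO). Lysed, then HTRF anti-pH2AX(S139)-cryptate/anti-H2AX-d2 detection after 24 hr at room temperature; emissions 665 and 620 nm.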
% is scaled to controls: 0 for no effect and ±100 for the full control effect.

CC(C)(C)S
inactive: Potency [1] | Potency [2] | activity change, positive = activation [3] 4.53% | Potency [4] | Potency [5] | Potency [6] | Potency [7] | Potency [8] | Potency [9] | Potency [10] | max response [11] -0.0448% | Potency [12] | Potency [13] | Potency [14]

Cc1ccc2nc(N)[nH]c(=O)c2c1Sc1ccncc1
inactive: Potency [15] | outcome [16] | Potency [1] | activity change, positive = activation [3] -24.3% [at 42.5 µM] | Potency [6] | Potency [7] | Potency [8] | Potency [9] | Potency [17] | Potency [12] | Potency [13] | Potency [14] | Potency [18]

COc1ccc(C(=O)NCc2ccc(OCCN(C)C)cc2)cc1OC
inactive: Potency [15] | Potency [19] | Potency [1] | Potency [2] | activity change, positive = activation [3] -0.159% [at 42.5 µM] | Potency [4] | Potency [5] | Potency [6] | Potency [8] | Potency [9] | Potency [10] | max response [11] 2.93% | Potency [17] | Potency [12] | Potency [13] | Potency [14]

CC1CCCO1 (centres undefined)
inactive: Potency [15] | Potency [19] | outcome [16] | Potency [1] | Potency [4] | Potency [5] | Potency [7] | Potency [8] | Potency [9] | Potency [10] | max response [11] 5.81% | Potency [17] | Potency [12] | Potency [13] | Potency [18]

COc1cc(NCc2ccc3nc(N)nc(N)c3c2C)cc(OC)c1OC
active: Potency [1] 220 nM | Potency [2] 47.3 nM | Potency [5] 26.8 nM | Potency [11] 23.9 nM
inactive: Potency [15] | activity change, positive = activation [3] -56.3% [at 42.5 µM] | Potency [4] | Potency [6] | Potency [7] | Potency [8] | Potency [10] | Potency [17] | Potency [12] | Potency [13] | Potency [18]

CC1CCCC(=O)C1=O (centres undefined)
inactive: Potency [15] | Potency [19] | outcome [16] | Potency [1] | Potency [4] | Potency [5] | Potency [7] | Potency [8] | Potency [9] | Potency [10] | max response [11] 4.99% | Potency [17] | Potency [12] | Potency [13]

CC(O)Cn1cnc2c1c(=O)n(C)c(=O)n2C (centres undefined)
inactive: Potency [15] | Potency [1] | Potency [2] | activity change, positive = activation [3] 0.481% [at 42.5 µM] | Potency [4] | Potency [5] | Potency [6] | Potency [7] | Potency [8] | Potency [9] | Potency [10] | max response [11] 5.1% | Potency [17] | Potency [12] | Potency [13] | Potency [14] | Potency [18]

CCc1ccc(C)cc1
inactive: Potency [15] | Potency [19] | outcome [16] | Potency [1] | Potency [4] | Potency [5] | Potency [7] | Potency [8] | Potency [9] | Potency [10] | max response [11] 11.4% | Potency [17] | Potency [12] | Potency [13] | Potency [14] | Potency [18]

Cc1cccc2sc(N)nc12
inactive: Potency [15] | Potency [19] | Potency [1] | Potency [4] | Potency [5] | Potency [6] | Potency [7] | Potency [8] | Potency [9] | Potency [10] | max response [11] 25.1% | Potency [17] | Potency [12] | Potency [13] | Potency [14] | Potency [18]

CCN(Cc1cccc(S(=O)(=O)O)c1)c1ccc(C(=C2C=CC(=[N+](CC)Cc3cccc(S(=O)(=O)O)c3)C=C2)c2ccccc2S(=O)(=O)[O-])cc1
inactive: outcome [16] | activity change, positive = activation [3] -48.9% [at 42.5 µM] | Potency [4] | Potency [5] | Potency [6] | Potency [8] | Potency [9] | Potency [10] | max response [11] -0.266% | Potency [17] | Potency [12] | Potency [13] | Potency [14]
active: Potency [1] 25400 nM | Potency [2] 15400 nM

CCCCCCCCCCCC(=O)OCC(O)CO (centres undefined)
inactive: Potency [15] | outcome [16] | Potency [1] | Potency [2] | activity change, positive = activation [3] 2.33% | Potency [4] | Potency [5] | Potency [6] | Potency [7] | Potency [8] | Potency [9] | Potency [10] | max response [11] 6.6% | Potency [17] | Potency [12] | Potency [13] | Potency [14] | Potency [18]

— PubChem BioAssay (Tox21)
